Experiment [1] can be described thus: qHTS assay to identify small molecule antagonists of the thyroid receptor (TR) signaling pathway - cell viability counter screen (AID 743064). Further: nearly all actives have a fitted effect of over 50% in size. Further: potency means the concentration at half of the fitted maximal effect. Summed up:
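Fluorescence from CellTiter-Fluor, added after 23.5 h exposure at 37 °C, reported viability of GH3.TRE-Luc cells co-treated with compound and 1 nM T3. Measured in the same wells as the luciferase TR readout.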
On the technique in general: In qHTS, concentration-response curves come from the screen itself.

Experiment [2] in a line: qHTS assay to identify small molecule antagonists of the thyroid receptor (TR) signaling pathway (AID 743065). Further: nearly all actives have a fitted effect of over 55% in size. Further: potency means the concentration at half of the fitted maximal effect. The method in brief: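 GH3.TRE-Luc rat pituitary cells (two TREs driving luciferase) were dosed with compound, then stimulated with 1 nM T3 (final) for 23.5 h at 37 C. ONE-Glo luminescence was the read-out, with CellTiter-Fluor fluorescence as the cytotoxicity counter-screen.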

In experiment [3] the test system is thyroid hormone receptor (rat, GH3 cells). Nature of the experiment: qHTS assay to identify small molecule agonists of the thyroid receptor (TR) signaling pathway (AID 743066; calls by dose curve).
The target of experiment [4] is Estrogen receptor (Homo sapiens) (UniProt P03372). Description: qHTS assay to identify small molecule agonists of the estrogen receptor alpha (ER-alpha) signaling pathway (AID 743075; calls by dose curve;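 further: HEK293 GripTite cells with ER-alpha and UAS-driven beta-lactamase reporter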; further: potency means the concentration at half of the fitted maximal effect).
Estrogen receptor (Homo sapiens), sequence (P03372 whole entry, looked up): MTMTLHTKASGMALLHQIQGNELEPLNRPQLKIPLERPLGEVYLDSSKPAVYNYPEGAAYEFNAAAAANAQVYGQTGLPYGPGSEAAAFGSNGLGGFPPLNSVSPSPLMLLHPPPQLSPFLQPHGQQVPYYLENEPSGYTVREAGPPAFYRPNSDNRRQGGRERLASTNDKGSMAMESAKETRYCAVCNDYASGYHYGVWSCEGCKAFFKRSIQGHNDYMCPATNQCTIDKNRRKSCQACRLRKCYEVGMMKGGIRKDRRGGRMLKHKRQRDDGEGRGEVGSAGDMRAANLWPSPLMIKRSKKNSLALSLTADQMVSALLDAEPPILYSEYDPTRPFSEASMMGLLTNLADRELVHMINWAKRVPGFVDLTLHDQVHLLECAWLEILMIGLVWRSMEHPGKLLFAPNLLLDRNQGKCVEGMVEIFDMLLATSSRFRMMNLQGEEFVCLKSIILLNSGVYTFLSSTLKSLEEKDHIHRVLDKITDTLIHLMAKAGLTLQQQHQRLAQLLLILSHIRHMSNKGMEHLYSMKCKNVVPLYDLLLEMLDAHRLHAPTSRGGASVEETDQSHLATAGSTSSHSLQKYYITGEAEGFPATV
The target is the same in experiment [5]. Description: qHTS assay to identify small molecule agonists of the estrogen receptor alpha (ER-alpha) signaling pathway using the BG1 cell line (AID 743079). Further: nearly all actives have a fitted effect of over 20% in size. Further: potency means the concentration at half of the fitted maximal effect.
The nature of experiment [6]: qHTS assay to identify small molecule antagonists of the estrogen receptor alpha (ER-alpha) signaling pathway using the BG1 cell line - cell viability counter screen (AID 743081).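 Further: compound given together with 17beta-estradiol as the ER stimulus; nearly all actives have a fitted effect of over 45% in size.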 Further: potency means the concentration at half of the fitted maximal effect.
Experiment [7] can be described thus: qHTS assay to identify small molecule antagonists of the estrogen receptor alpha (ER-alpha) signaling pathway - cell viability counter screen (AID 743074; calls by dose curve;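 further: HEK293 cells carrying ER-alpha-UAS-bla reporter stimulated with 17beta-estradiol; nearly all actives have a fitted effect of over 45% in size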; further: potency means the concentration at half of the fitted maximal effect).
The next experiment concerns the target Aromatase (Homo sapiens) (UniProt P11511). Nature of the experiment: qHTS assay to identify aromatase inhibitors (AID 743083). Further: nearly all actives have a fitted effect of over 55% in size. Further: potency means the concentration at half of the fitted maximal effect.
The nature of experiment [8]: qHTS assay to identify small molecule antagonists of the estrogen receptor alpha (ER-alpha) signaling pathway using the BG1 cell line (AID 743080; calls by dose curve;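 further: BG1 cells stimulated with 17beta-estradiol alongside compound; nearly all actives have a fitted effect of over 25% in size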; further: potency means the concentration at half of the fitted maximal effect). The method in brief: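 BG1Luc4E2, endogenous ER-alpha, 4xERE-luc; 5 d charcoal-stripped FBS, phenol red free; 24 h plating; cpd + 17beta-estradiol 21.5 h, 37 C/5% CO2; CellTiter-Fluor viability 30 min, then ONE-Glo luciferase 30 min RT.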

For experiment [9], the target named is Estrogen receptor (Homo sapiens) (UniProt P03372). Description: qHTS assay to identify small molecule antagonists of the estrogen receptor alpha (ER-alpha) signaling pathway (AID 743069; active means well fitted curve in the direction sought with a large enough effect in the signal ratio in the repeat runs, not every such curve was filed as active; inconclusive means weak or mixed curves, or effect the other way; inactive means no such curve, though single readings can be large or run the other way; the % refers to the signal ratio; further: potency means the concentration at half of the fitted maximal effect). The method in brief:
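Beta-lactamase FRET fluorescence is read after 2 hr at room temperature with LiveBLAzer B/G substrate. Before that, ER-alpha-bla HEK293 cells sit 4 hr after plating, then receive compound plus 17beta-estradiol and incubate 18 hr at 37C.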

SMILES strings stand for the structures. Several values for one entry are separate records, joined by “and”; a condition that tells them apart may be missing. Identical values can stand only once. A structure can be active in one record and inactive in another. Activity calls are given as the source filed them. Unless noted, the call rests on the fitted dose curve; in most records, active means well fitted curve in the direction sought with a large enough effect in the repeat runs; inconclusive means weak or mixed curves; inactive means no such curve, though single readings can be large; an effect the other way counts as inactive or inconclusive.

Aromatase (Homo sapiens), sequence (P11511 whole entry, looked up): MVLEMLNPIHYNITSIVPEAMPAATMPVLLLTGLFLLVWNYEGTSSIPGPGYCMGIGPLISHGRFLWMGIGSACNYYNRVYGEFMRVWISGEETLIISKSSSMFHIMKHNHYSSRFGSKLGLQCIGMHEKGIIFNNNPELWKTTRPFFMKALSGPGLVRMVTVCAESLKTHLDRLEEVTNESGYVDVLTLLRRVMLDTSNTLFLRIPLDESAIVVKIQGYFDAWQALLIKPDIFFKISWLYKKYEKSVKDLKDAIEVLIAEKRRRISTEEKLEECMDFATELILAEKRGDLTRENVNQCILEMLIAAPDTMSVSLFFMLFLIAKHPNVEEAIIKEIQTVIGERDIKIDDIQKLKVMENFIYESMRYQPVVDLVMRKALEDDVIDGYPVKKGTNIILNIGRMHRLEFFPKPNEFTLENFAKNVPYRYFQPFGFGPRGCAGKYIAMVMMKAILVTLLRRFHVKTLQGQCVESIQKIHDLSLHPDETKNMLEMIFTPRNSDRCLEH

`O=Nc1ccc(Nc2ccccc2)cc1`: the Potency was 5.48 µM (active) and 6.86 µM (active) in experiment [1]; 4.35 µM (active) and 5.45 µM (active) in experiment [2]; 12.4 µM [inconclusive] (active) and 55 µM [activator] (active) in experiment [4]; 68.6 µM (active) in experiment [5]. Also, the Potency entry in experiment [3] and in [6] was “inactive” each time.
Regarding `CC1=C(C=O)C(C)(C)CC=C1`, the Potency entry (in experiment [1]; in experiment [2]; in experiment [3]; in experiment [7]; in experiment [6]; in the experiment with Aromatase (Homo sapiens)) was “inactive” throughout.
Turning to `COc1ccc(CCN2CCC(Nc3nc4ccccc4n3Cc3ccc(F)cc3)CC2)cc1`, the Potency in [1] was 5.31 µM (active) and 1.25 µM (active); in [2] it was 5.96 µM (active) and 1.57 µM (active); in experiment [7], 12.6 µM (active); in experiment [6], 55.7 µM (active); with Aromatase (Homo sapiens), 6.25 µM (active). Also, the Potency entry in [3] is “inactive”.
With `CCCCCCCCCCCCc1ccccc1O`, the Potency in [1] is 13.7 µM (active); in [2], 13.7 µM (active); in experiment [7], 48.3 µM (active) and 49 µM (active); in [4], 13.6 µM [inconclusive] (active) and 3.89 µM [inconclusive] (active); in [5], 956 nM (active) and 1.93 µM (active); in experiment [6] it was 67.7 µM (active). Moreover, the Potency with Aromatase (Homo sapiens) was 30.2 µM (active) and 27.3 µM (active). In addition, the Potency entry in [3] is “inactive”.
Consider `CCCCCC(=O)O[C@]1(C(C)=O)CC[C@H]2[C@@H]3CCC4=CC(=O)CC[C@]4(C)[C@H]3CC[C@@]21C`, for which the Potency in experiment [1] was 18.8 µM (active); in [2] it was 10.6 µM (active) and 19.2 µM (active); with Aromatase (Homo sapiens), “inactive and 54.1 µM (active)”. Further, the Potency result in [3], in experiment [4] and in experiment [6] was “inactive” in each case.
As for `O=S(=O)(O)c1ccc2nc(-c3ccccc3)[nH]c2c1`, the Potency entry (in [1]; in experiment [2]; in [3]; in [6]; in the experiment with Aromatase (Homo sapiens)) was “inactive” each time.
Turning to `c1cnc2cc3c(cc2n1)C1CNCC3C1`, the Potency result in experiment [1], in [3], in experiment [7], in [4], in experiment [5] and in experiment [8] was “inactive” in each case. The Potency result (in [6]; in the experiment with Aromatase (Homo sapiens)) was “inactive” each time.
Turning to `O=C1Nc2ccccc2C1(c1ccc(O)cc1)c1ccc(O)cc1`, the Potency is 54.5 µM (active) in [1], 54.5 µM (active) in [2] and 0.969 µM (active) in experiment [6]. Also, the Potency entry (in experiment [3]; in experiment [7]; in experiment [4]; with Aromatase (Homo sapiens)) was “inactive” throughout.
Turning to `Cc1cc(C(C)(C)C)c(O)c(C(C)(C)C)c1`, the Potency entry (in [1]; in [2]; in experiment [3]; in experiment [7]; in [6]; in the experiment with Aromatase (Homo sapiens)) was “inactive” in each case.
Consider `C=CC(=O)OCCCCCCOC(=O)C=C`, for which the Potency is 55.1 µM (active) and 54.5 µM (active) in [1]; 27.6 µM (active) and 43.3 µM (active) in [2]. The Potency entry in [3], in [7], in [5] and in experiment [6] was “inactive” in each case.
Take `BrC1CCC(Br)C(Br)CCC(Br)C(Br)CCC1Br` (configuration not stated): the Potency was 5.43 µM (active) and 20.6 µM (active) in experiment [1]; 4.84 µM (active) and 13 µM (active) in experiment [2]; 48.8 µM (active) in [7]. The Potency result in experiment [3], in [4], in [8] and in [6] was “inactive” each time.
For `CNC1(C)C2CCC(C2)C1(C)C` (configuration not stated), the Potency result (in [1]; in [2]; in experiment [3]; in [7]; in experiment [6]; with Aromatase (Homo sapiens)) was “inactive” in each case.
Consider `[Cl][In]([Cl])[Cl]`, for which the Potency entry in experiment [1], in experiment [3], in experiment [9], in experiment [7], in experiment [4] and in experiment [8] was “inactive” throughout. The Potency entry (in [6]; with Aromatase (Homo sapiens)) was “inactive” in each case.
Take `O`: the Potency result (in experiment [1]; in experiment [7]; in experiment [6]; with Aromatase (Homo sapiens)) was “inactive” in each case.
As to `CCC(C)(C)C(=O)O[C@H]1C[C@@H](C)C=C2C=C[C@H](C)[C@H](CC[C@@H]3C[C@@H](O)CC(=O)O3)[C@H]21`, the Potency result (in experiment [1]; in experiment [3]; in [7]; in experiment [4]; in experiment [6]; with Aromatase (Homo sapiens)) was “inactive” throughout. Besides, in experiment [5], the Potency is 12.7 µM (active) and inactive.
Turning to `COc1cc(C(=S)N2CCOCC2)ccc1O`, the Potency entry in [2], in experiment [3], in [7], in experiment [4], in experiment [5] and in experiment [8] was “inactive” throughout. Further, the Potency entry (in experiment [6]; with Aromatase (Homo sapiens)) was “inactive” in each case.
As for `CCCOC(=O)c1cc(O)c(O)c(O)c1`, the Potency result (in [2]; in [3]; in experiment [7]; in experiment [8]; in experiment [6]; in the experiment with Aromatase (Homo sapiens)) was “inactive” each time. Besides, the Potency is 9.52 µM [inconclusive] (active) and 19.4 µM [inconclusive] (active) and 61.6 µM [inconclusive] (active) in experiment [4]; 26.6 µM (active) and inactive in experiment [5].
As for `COc1ccc(Cc2cnc(N)nc2N)cc1OC`, the Potency entry in experiment [2], in experiment [3], in [9], in [7], in [4] and in experiment [5] was “inactive” throughout. In addition, the Potency result (in [8]; in experiment [6]; with Aromatase (Homo sapiens)) was “inactive” each time.
As for `C=C(C)C(=O)O`, the Potency result in experiment [2], in experiment [3], in [9], in experiment [7], in experiment [4] and in experiment [5] was “inactive” throughout. For the same compound, the Potency entry (in experiment [8]; in experiment [6]; with Aromatase (Homo sapiens)) was “inactive” each time.
On to `O=C(O)c1cc(Cl)cc(Cl)c1`, for which the Potency entry in experiment [2], in experiment [3], in [9], in [7], in experiment [4] and in [5] was “inactive” throughout. Further, the Potency result (in [8]; in experiment [6]; with Aromatase (Homo sapiens)) was “inactive” throughout.
Consider `O=C1OC2(c3ccc(O)cc3Oc3cc(O)ccc32)c2ccccc21`, for which the Potency entry (in experiment [2]; in [3]; in experiment [7]; in experiment [4]; in [8]; with Aromatase (Homo sapiens)) was “inactive” throughout. For the same compound, the Potency result in [5] is “inactive and 23.7 µM (active)”.
Regarding `Cc1c(O)cccc1C(=O)N[C@@H](CSc1ccccc1)[C@H](O)CN1C[C@H]2CCCC[C@H]2C[C@H]1C(=O)NC(C)(C)C`, the Potency is 5.31 µM (active) and 2.11 µM (active) in [1]; 53.5 µM (active) in [7]; 18.8 µM (active) and 26.6 µM (active) in experiment [6]; 26.6 µM (active) and 23.7 µM (active) with Aromatase (Homo sapiens). Also, the Potency entry in experiment [3] is “inactive”.
In the case of `CCCCCCCCCCCCCC[P+](CCCC)(CCCC)CCCC`, the Potency in experiment [1] is 2.16 µM (active) and 2.17 µM (active); in experiment [9], 21.9 µM [cytotoxic] (active); in [7], 3.45 µM (active) and 8.71 µM (active); in experiment [8], 6.82 µM (active) and 4.86 µM (active); in experiment [6], 17.1 µM (active) and 15.4 µM (active); in the experiment with Aromatase (Homo sapiens), 7.65 µM (active) and 6.11 µM (active).

For the origin of these results see PubChem BioAssay (Tox21).
